Source: PubChem BioAssay AID1259240 (Keith Lab, Institute of Cancer Science, University of …, 2017)
A number with no mark means an inactive call. Activity calls are given as the source filed them. Rule as the data show it: active = fold change mostly below about -2 (no sharp cut-off); inactive = mostly above about -1.8.

test: TERT promoter activity modulators, primary screen, cell-based, luciferase reporter, human (AID 1259240); settings: A2780 TERT promoter luciferase reporter, 16 h; at 20 µM, fold versus average of vehicle-only wells

Q: For `COc1cc(NC(=O)C2CCCN(S(=O)(=O)c3ccc4c(c3)oc(=O)n4C)C2)cc(OC)c1` (stereo not given), which fold change is on record?
A: Its fold change is 1.09.

Q: With `CC(C)Cc1cc(C(=O)Nc2cnn(Cc3ccc(F)cc3)c2)no1` as the molecule, how does the fold change read?
A: Its fold change is -1.44.

Q: For `c1cnc2c(SCc3cn4ccccc4n3)cccc2c1`, which fold change is on record?
A: Its fold change is -1.15.

Q: Which fold change does the source give for `CCc1nc(C)cn1S(=O)(=O)c1cc(C)c(OC)cc1C` here?
A: The fold change was -1.15.

Q: Which fold change does the source give for `O=C(NC1CCCC1)c1ccc2nc(N3CCOCC3)sc2c1` here?
A: The fold change was -1.15.

Q: Which fold change does the source give for `COc1ccc(NC(=O)Nc2c(C)n(C)n(-c3ccccc3)c2=O)cc1` here?
A: The fold change was -1.33.

Q: For `CN1C(C(=O)c2ccccc2)=C(OC(=O)c2ccc(F)cc2)c2ccccc2S1(=O)=O`, which fold change is on record?
A: Its fold change is 1.16.

Q: For `CCOC(=O)N1CCC(Nc2c(N3CC(C)CC(C)C3)c(=O)c2=O)CC1` (stereo not given), which fold change is on record?
A: Its fold change is 1.09.

Q: Which fold change does the source give for `Cc1c(NC(=O)c2cc(C3CC3)on2)c(=O)n(-c2ccccc2)n1C` here?
A: Its fold change is -1.33.

Q: For `CCOC(=O)CSc1n[nH]c(N)n1`, which fold change is on record?
A: Its fold change is -1.02.

Q: For `O=C1OC(Nc2ccc(F)cc2)c2ccccc21` (stereo not given), which fold change is on record?
A: Its fold change is -1.21.

Q: For `Cn1c(=O)c2c(SCC(=O)Nc3ccc(F)cc3)nc(-c3ccco3)nc2n(C)c1=O`, which fold change is on record?
A: The fold change was 1.12.

Q: With `COc1ccc(/C=c2\sc3nc(-c4cc(OC)c(OC)c(OC)c4)nn3c2=O)c(OC)c1` as the molecule, how does the fold change read?
A: The fold change was -1.26.

Q: With `CC(C)Oc1ccc(-c2cc(C(F)(F)F)n3ncc(C#N)c3n2)cc1` as the molecule, how does the fold change read?
A: The fold change was -2.17 (active).

Q: With `Cc1ccc(S(=O)(=O)NCCOc2nc(N(C)C)nc(N3CCOCC3)n2)cc1` as the molecule, how does the fold change read?
A: The fold change was -1.03.

Q: Which fold change does the source give for `Nc1nc(SCC(=O)c2ccc(O)cc2O)n[nH]1` here?
A: The fold change was -1.59.

Q: Which fold change does the source give for `Cc1c(C(=O)N2CC(C)CC(C)C2)sc2ncn(CC(=O)N3CCC(C)CC3)c(=O)c12` (stereo not given) here?
A: Its fold change is -1.37.

Q: Which fold change does the source give for `O=C(NC1CCCCCC1)C1CCC(CNc2c(NC3CCCCC3)c(=O)c2=O)CC1` (stereo not given) here?
A: Its fold change is -1.28.

Q: With `CCCN1CN=C(Nc2nc(C)c3ccc(C)cc3n2)NC1` as the molecule, how does the fold change read?
A: The fold change was -2.8 (active).

Q: For `CCCn1c(NCc2cccs2)nc2ccccc21`, which fold change is on record?
A: The fold change was 1.22.

Q: Which fold change does the source give for `Cc1nnc(SCc2nc(-c3ccc(Cl)cc3)no2)n1-c1ccccc1` here?
A: Its fold change is -1.9.

Q: With `CCOC(=O)C1=C(CS(=O)(=O)c2ccc(F)c(C)c2)NC(=O)NC1c1ccccc1` (stereo not given) as the molecule, how does the fold change read?
A: The fold change was 1.21.

Q: With `Cc1nc2sc3c(NC4CCCCC4)ncnc3c2c2c1COC(C)(C)C2` as the molecule, how does the fold change read?
A: The fold change was -1.55.

Q: Which outcome does the source give for `O=c1[nH]c(CN2CCN(CCO)CC2)nc2ccccc12` here?
A: Its outcome is “inactive”.

Q: Which fold change does the source give for `CCN(CC)CCNC(=O)CN1C(=O)COc2ccc(S(=O)(=O)N3CCOCC3)cc21` here?
A: Its fold change is -1.1.

Q: Which fold change does the source give for `CCOC(=O)N1CCC(Nc2c(N3CCCC3)c(=O)c2=O)CC1` here?
A: The fold change was -1.12.

Q: Which fold change does the source give for `Cc1noc(C(=O)Nc2cccc(Cl)c2)c1Cl` here?
A: Its fold change is 1.73.

Q: Which fold change does the source give for `CCOC(=O)c1ccc(-c2c(C(F)(F)F)oc3cc(O)c(CC)cc3c2=O)o1` here?
A: Its fold change is -2.58 (active).

Q: Which fold change does the source give for `Cc1ccc(-c2nc3ccccc3n3cc4c(=O)n(C)c(=O)n(C)c4c23)cc1` here?
A: Its fold change is -1.32.

Q: With `Cc1ccc2oc(-c3ccccc3C(=O)O)cc(=O)c2c1` as the molecule, how does the fold change read?
A: The fold change was 1.62.

Q: With `COc1ccc(-c2cc(N)n(S(=O)(=O)c3ccc([N+](=O)[O-])cc3)n2)cc1OC` as the molecule, how does the fold change read?
A: The fold change was 1.17.

Q: With `COc1ccc(/C=C/c2nc3scc(-c4cccs4)c3c(=O)o2)cc1` as the molecule, how does the fold change read?
A: Its fold change is -1.6.

Q: With `COCCNc1cc(C)nc2c(-c3ccc(Cl)cc3)c(C)nn12` as the molecule, how does the fold change read?
A: Its fold change is -1.07.

Q: Which fold change does the source give for `O=C(Nc1ccc(F)c(F)c1)C1CCCN1S(=O)(=O)c1cccc2nsnc12` (stereo not given) here?
A: The fold change was -1.3.

Q: For `COc1ccc(S(=O)(=O)n2nc(-c3ccc(Cl)cc3)cc2N)cc1OC`, which fold change is on record?
A: Its fold change is 1.41.

Q: For `COCCn1c(SCC(=O)NCC2CCCO2)nnc1-c1c[nH]c2ccccc12` (stereo not given), which outcome is on record?
A: Its outcome is “inactive”.

Q: For `O=C(CSc1ncnc2ccccc12)N1CCc2ccccc21`, which fold change is on record?
A: Its fold change is 1.26.

Q: Which fold change does the source give for `Fc1ccc(-c2nnc3ccc(N4CCOCC4)nn23)cc1` here?
A: Its fold change is 1.05.

Q: Which fold change does the source give for `Clc1ccc(-c2nnn3c2nc(NCC2CCCO2)c2ccccc23)cc1` (stereo not given) here?
A: Its fold change is -1.11.

Q: Which fold change does the source give for `CSc1ccccc1NC(=O)c1onc(C)c1Cl` here?
A: The fold change was 1.5.
